12-LOX inh: Primary qHTS assay for inhibitors of human arachidonate 12S-lipoxygenase (ALOX12): Round 2; Polyunsaturated fatty acid lipoxygenase ALOX12 (Homo sapiens), P18054; purified 12hLO, xylenol orange hydroperoxide absorbance; Potency, µM (series often up to 108 µM), for inactives: at the highest dose activity change, negative = inhibition, most hits filed as inhibitors; hit rate 1.1% among 580,000; AID 1671190, 2021
Target sequence (P18054 whole entry, looked up): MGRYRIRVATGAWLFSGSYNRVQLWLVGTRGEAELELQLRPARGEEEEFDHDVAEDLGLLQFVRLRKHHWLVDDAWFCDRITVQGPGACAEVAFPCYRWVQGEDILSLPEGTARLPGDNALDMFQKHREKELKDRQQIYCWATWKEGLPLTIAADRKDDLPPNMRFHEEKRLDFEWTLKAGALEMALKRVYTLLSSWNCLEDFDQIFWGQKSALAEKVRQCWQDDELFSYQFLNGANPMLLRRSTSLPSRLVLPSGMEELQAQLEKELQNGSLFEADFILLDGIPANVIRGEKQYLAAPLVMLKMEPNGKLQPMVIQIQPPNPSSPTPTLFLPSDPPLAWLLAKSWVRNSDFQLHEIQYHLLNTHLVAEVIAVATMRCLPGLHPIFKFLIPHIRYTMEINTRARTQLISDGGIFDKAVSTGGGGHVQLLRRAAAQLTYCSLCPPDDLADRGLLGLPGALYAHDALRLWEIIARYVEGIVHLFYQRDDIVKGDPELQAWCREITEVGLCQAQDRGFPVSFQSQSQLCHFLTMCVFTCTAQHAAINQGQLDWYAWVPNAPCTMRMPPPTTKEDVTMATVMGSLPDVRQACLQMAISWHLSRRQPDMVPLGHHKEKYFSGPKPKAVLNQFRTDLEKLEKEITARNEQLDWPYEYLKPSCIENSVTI
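Hydroperoxide product was detected by ferrous iron/xylenol orange as the 573 to 405 nm absorbance ratio. Arachidonic acid at 40 uM (final) was turned over for 30 min at room temperature by 150 nM human 12hLO, pH 7.0 Hepes buffer, after 15 min compound preincubation.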
ELG1 DNA repair: qHTS screen for small molecules that inhibit ELG1-dependent DNA repair in human embryonic kidney (HEK293T) cells expressing luciferase-tagged ELG1; AID 504467, 2011; HEK293T ELG1-luciferase reporter, luminescence, 16 h; DNA damage induced by 5-fluorouridine; Potency, µM (highest dose often 46.1 µM), for the others: at the highest dose activity change, negative = inhibition, actives largely listed as inhibitors; hit rate 2.3% among 330,000; note: nearly all actives have a fitted effect of over 55% in size
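Reporter activity after DNA damage by 5-fluorouridine is monitored. Compound-treated cells incubate 16 hr at 37 °C, then ONE-Glo is added for 30 min before luminescence reading.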
RORg inh: qHTS for inhibitors of ROR gamma transcriptional activity. hit rate 5.4% among 310,000. Nuclear receptor ROR-gamma (Mus musculus), P51450. Drosophila S2 Gal4-RORgamma UAS-luciferase reporter, 20 h. Potency, µM (doses to about 53.6 µM), inactives show at the top dose activity change, negative = inhibition, actives largely listed as inhibitors; note: nearly all actives have a fitted effect of over 60% in size
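Drosophila Schneider cells stably carrying a metallothionein-driven Gal4 DBD–ROR gamma fusion and a UAS-Photinus luciferase reporter were exposed to compound for 1 hr, then induced with copper sulfate (700 uM final) for 20 hr at ambient temperature before luminescence reading.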
DT40 TDP1 no CPT: qHTS for Inhibitors of human tyrosyl-DNA phosphodiesterase 1 (TDP1): qHTS in cells in absence of CPT | Potency, µM (series often up to 46.2 µM), inactives show top-dose activity change, negative = growth inhibition, actives largely listed as inhibitors | AID 686978, 2013 | hit rate 15% among 420,000 | DT40 Tdp1-/- hTDP1 cells, no CPT, ATP luminescence, 48 h; note: nearly all actives have a fitted effect of over 55% in size
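Growth kinetics read by CellTiter-Glo luminescence after ≥48 hr at 37 °C. Cells: DT40 Tdp1-/- stably carrying human TDP1, 400 per well, compound exposure in the absence of CPT (DMSO vehicle).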
Gal4-VP16 FLuc: VP16 counterscreen qHTS for inhibitors of ROR gamma transcriptional activity; Drosophila S2 Gal4-VP16 UAS-luciferase, luminescence, 20 h; Potency, µM (doses to about 53.6 µM), for the others: top-dose activity, negative = inhibition, most hits filed as inhibitors; hit rate 3.5% among 310,000;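 note: Gal4-VP16 expression switched on by copper sulfate through the metallothionein promoter; nearly all actives have a fitted effect of over 50% in size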
DT40 TDP1 CPT: qHTS for Inhibitors of human tyrosyl-DNA phosphodiesterase 1 (TDP1): qHTS in cells in presence of CPT. hit rate 12% among 420,000. chicken DT40 Tdp1-/-;hTDP1 cells + 20 nM CPT, ATP luminescence, 48 h. Potency, µM (titrated, usually from 46.2 µM), without a hit: top-dose activity change, negative = growth inhibition, hits mostly inhibitors. AID 686979, 2013; note: nearly all actives have a fitted effect of over 55% in size
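Chicken DT40 Tdp1-/- cells stably complemented with human TDP1 were seeded at 400 cells/well in medium containing 20 nM camptothecin, exposed to pin-transferred compounds, and grown at 37 °C for at least 48 hr. Viability was read as ATP luminescence.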
ELG1 FLuc counter: qHTS screen for small molecules that inhibit ELG1-dependent DNA repair: Hit Confirmation in Cell-Based Luciferin Assay; shares compounds with ELG1 DNA repair; hit rate 3% among 350; cell-free firefly luciferase luminescence counter-screen, ViewLux; Potency, µM (series often up to 46.1 µM), without a hit: at the highest dose activity change, negative = inhibition, most hits filed as inhibitors
ELG1-Luc inh: HTS assay for small molecules that inhibit ELG1-dependent DNA repair in human embryonic kidney (HEK293T) cells expressing luciferase-tagged ELG1: Hit Confirmation; Potency, µM (series often up to 46.1 µM), for the others: at the top dose activity change, negative = inhibition, actives largely listed as inhibitors; AID 624248, 2012; HEK293T ELG1-luciferase levels, luminescence; cells co-treated with 5-fluorouridine; hit rate 68% among 670; shares compounds with ELG1 DNA repair; note: nearly all actives have a fitted effect of over 55% in size
ELG1-Luc MMS: confirmation of human ELG1 repair inhibitors, MMS stimulated | shares compounds with ELG1 DNA repair | HEK293T luciferase-tagged ELG1 level, MMS stimulated | Potency, µM (highest dose often 46.1 µM), without a hit: at the top dose activity change, negative = inhibition, actives largely listed as inhibitors | hit rate 53% among 670; note: nearly all actives have a fitted effect of over 60% in size
ELG1 5-FU: qHTS screen for small molecules that inhibit ELG1-dependent DNA repair: Hit Confirmation with 5FU Viability; AID 624250, 2012; shares compounds with ELG1 DNA repair; Potency, µM (series often up to 46.1 µM), for inactives: at the top dose activity change, negative = viability loss, hits mostly cytotoxic; cell viability with 5-FU, ELG1-dependent repair; 670 tested, under 10 active;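 note: ELG1-luc HEK293T cells cotreated with 5-fluorouridine at 10 µM final; viability measured 16 h after compound addition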
ELG1 MMS viab: qHTS screen for small molecules that inhibit ELG1-dependent DNA repair: Hit Confirmation with MMS Viability | Potency, µM (highest dose often 46.1 µM), without a hit: at the highest dose activity change, negative = viability loss, usual class: cytotoxic | Cell viability with MMS, ELG1-dependent DNA repair | AID 624251, 2012 | shares compounds with ELG1 DNA repair | hit rate 33% among 670;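 note: ELG1-luc HEK293T cells co-treated with 10 µM MMS; viability read 16 h after compound addition; nearly all actives have a fitted effect of over 60% in size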
Cell viab unstim: qHTS screen for small molecules that inhibit ELG1-dependent DNA repair: Hit Confirmation with Unstimulated Viability Assay; shares compounds with ELG1 DNA repair; cell viability counter-screen, unstimulated, luminescence; Potency, µM (top dose mostly 45.9 µM), without a hit: at the highest dose activity change, negative = loss of viability, hits mostly cytotoxic; hit rate 8% among 900;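 note: compound exposure lasted 16 hours before reading; nearly all actives have a fitted effect of over 55% in size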
FLuc biochem: qHTS screen for small molecules that inhibit ELG1-dependent DNA repair: Hit Confirmation in Biochemical Luciferin Assay. purified firefly luciferase, luminescence counter-screen. hit rate 10% among 350. shares compounds with ELG1 DNA repair. AID 624253, 2012. Potency, µM (doses to about 57.5 µM), for inactives: at the highest dose activity, negative = inhibition, hits mostly inhibitors
Starred values were filed as active, the others as inactive; ? = inconclusive; . = not tested or not shown; [ ] = dose if it differs, or a comment. This is a sample that favours compounds with a hit; in the whole collection about 15% have one here. Calls come from the whole dose curve; as a rule, active = well fitted curve in the direction sought with a large enough effect; inconclusive = small, poorly fitted or top-dose-only effect, or another doubt; inactive = no such curve, though single readings can be large; an effect the other way counts as inactive or inconclusive. % is set by controls: 0 for no effect and ±100 for the full control effect; potency is the fitted concentration of half-maximal effect.

SMILES	12-LOX inh	ELG1 DNA repair	RORg inh	DT40 TDP1 no CPT	Gal4-VP16 FLuc	DT40 TDP1 CPT	ELG1 FLuc counter	ELG1-Luc inh	ELG1-Luc MMS	ELG1 5-FU	ELG1 MMS viab	Cell viab unstim	FLuc biochem
Fc1ccccc1-c1csc(=Nc2cccnc2)n1CCCn1ccnc1	-2.4%	10.3µM*	?	16.4µM*	-17.4%	25.9µM*	16.0%	12.6µM*	19.9µM*	1.1%	22.3µM*	?	?
Cc1cccc(N2CCN(C3=NC(=O)/C(=C\c4cn[nH]c4-c4ccccc4)S3)CC2)c1	-11.2%	2.31µM*	-20.5%	2.06µM*	-27.2%	6.51µM*	19.3%	1.41µM*	11.2µM*	?	?	?	-1.9%
CC(C)C(=O)SCCCCCCC(=O)Nc1nc(-c2ccccc2)cs1	.	.	-7.4%	.	?	.	.	.	.	.	.	-4.1%	.
COc1cc2c(cc1OC)C(COc1ccc3c(C)cc(=O)oc3c1)N(C(=O)c1ccco1)CC2 (stereo not drawn)	-24.6%	2.31µM*	-10.0%	20.6µM*	-12.7%	?	6.1%	5.61µM*	22.3µM*	-3.6%	?	?	-10.2%
COc1ccc2sc3c(=O)[nH]c4ccccc4c3c2c1	-7.0%	0.82µM*	25.0%	1.64µM*	2.7%	5.8µM*	-6.5%	1.99µM*	1.58µM*	7.9%	9.5%	3.9%	1.3%
COc1ccc(-c2cn(Cc3ccc(C(=O)c4ccccc4)cc3)nn2)cc1	7.2%	?	?	7.31µM*	?	2.06µM*	.	.	.	.	.	?	.
CCN(CC(=O)Nc1ccc(NC(C)=O)cc1)C(=O)/C=C/c1ccc2c(c1)OCO2	-17.0%	?	.	-16.9%	.	-26.5%	.	.	.	.	.	.	.
O=C(CCc1c[nH]c2ccccc12)N1CCC(N2CC3CC(C2)[C@H]2CCCC(=O)N2C3)CC1 (stereo partly drawn)	-1.2%	.	.	.	.	.	.	.	.	.	.	.	.
CCCCc1ccc(S(=O)(=O)NC2CCS(=O)(=O)C2)cc1 (stereo not drawn)	-28.3%	3.66µM*	?	20.6µM*	?	20.6µM*	.	1.4%	11.2µM*	-7.2%	11.2µM*	-18.2%	.
CCN1CCC2(CCC1=O)CN(C(=O)CCc1cccnc1)CCN2C (stereo not drawn)	2.7%	.	.	.	.	.	.	.	.	.	.	.	.
O=C(Nc1ccc(Cl)cc1)c1nc[nH]c1C(=O)NCCCCNC(=O)c1[nH]cnc1C(=O)Nc1ccc(Cl)cc1	2.7%	2.91µM*	.	4.61µM*	.	5.8µM*	.	2.5µM*	11.2µM*	-3.8%	25µM*	?	.
Cc1ccc(NC(=O)Cn2nc(C(N)=O)c3ccccc3c2=O)cc1	46.5%	.	.	.	.	.	.	.	.	.	.	.	.
COc1ccccc1NC(=O)Nc1nc(CC(=O)Nc2ccc(F)c(F)c2)cs1	-18.1%	4.61µM*	.	14.6µM*	.	?	.	22.3µM*	7.6%	5.9%	-7.4%	?	.
CN(C)c1ccc(C=Nc2cncc3ccccc23)cc1	.	.	.	-25.1%	.	13.5%	49.6%	.	.	.	.	-4.8%	0.291µM*
CNCc1ccc(-c2ccc(Cl)cc2)o1	-27.0%	.	.	.	.	.	.	.	.	.	.	.	.
COc1cc(C(=O)Nc2ccccc2NC(=O)c2cc(OC)c(OC)c(OC)c2)cc(OC)c1OC	-1.2%	3.26µM*	7.7%	-9.3%	1.1%	2.6%	.	3.15µM*	-0.2%	?	9.9%	?	.
N#CC(C#N)c1ccnc2ccccc12	-22.1%	.	.	-26.6%	.	?	.	.	.	.	.	.	.
Cc1ccc(OCCN2CCC2(C)C(=O)NCc2cccc3ccccc23)cc1 (stereo not drawn)	5.1%	.	.	?	.	?	.	.	.	.	.	.	.
Cc1ccccc1CNS(=O)(=O)c1c(C(=O)N2CCCC2)c(C)n(C)c1C	-23.4%	13.2%	-3.1%	17.9%	3.7%	-6.3%	.	.	.	.	.	.	.
Cc1cc(N2CCC(C)CC2)n2ncc(-c3ccccc3)c2n1	7.3%	?	?	?	?	-4.3%	.	.	.	.	.	.	.
O=S(=O)(NCC1CCCO1)c1ccc(S(=O)(=O)N(Cc2ccc(F)cc2)Cc2ccccn2)cc1 (stereo not drawn)	17.3%	-10.3%	26.1%	?	3.7%	-26.4%	.	.	.	.	.	.	.
CCC(C)N(C(=O)CSc1ncnc2sccc12)C1CCS(=O)(=O)C1 (stereo not drawn)	-0.7%	-1.2%	.	?	.	1.1%	.	.	.	.	.	.	.
COc1cc2nc(C)sc2cc1SC	0.0%	15.3%	-20.6%	?	-9.4%	?	.	.	.	.	.	.	.
